Bioassay records deposited in PubChem by several laboratories.
Measles CPE: protection of cells from measles virus; protection (pct of control), % at 4 µM; Measles virus-infected cells, CPE protection, absorbance; actives 1.5% (n = 140,000); in the data active means protection mostly above about 24%, no sharp cut-off; inactive means mostly below about 26%
Phagocytosis inh: blocks phagocytosis by macrophages; J774A.1 macrophage IgG-bead phagocytosis, imaging; inhibition, % at 5 µM; actives 0.07% (n = 110,000); AID 1029;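 active means inhibition above the mean of the plate negative controls plus 5 SD, cut at about 13% in these data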;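 further: phagocytic index as fraction of beads internalized from green versus red external bead signal; plate controls were DMSO negative control for no effect and cytochalasin-D positive control for full effect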
SDO1 yeast rescue: restores growth of sdo1-depleted yeast; S. cerevisiae sdo1-depleted JHY4D growth rescue, OD600 30 h; active compounds read high; pdr5 snq2 efflux-pump mutant strain; z-score at 10 µM; actives 0.21% (n = 140,000); AID 817;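 active means z-score above 3 at both the 24 hr and the 30 hr optical density reads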;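 further: z-score against mean and SD of all compound wells on the same plate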
* marks the source's active call; other numbers are inactive results; x = not tested or not shown; + = active, no number. Shown are actives, neighbours in structure and some others; about 1.8% of the full set was active somewhere.

SMILES	Measles CPE	Phagocytosis inh	SDO1 yeast rescue
O=[N+]([O-])c1ccc(N2CCCC2)cc1NC(c1ccccc1)c1ccccc1	9.0	-0.6	-0.32
CCc1cc(=O)oc2cc3occ(-c4ccc(OC)c(F)c4)c3cc12	15.5	22.6	-0.01
Cc1scc(C(=O)N2CCN(S(C)(=O)=O)CC2)c1-c1ccccc1	11.0	-0.1	-0.05
CC(=O)OCc1c(C(F)(F)F)nn(C)c1SCc1ccc(Cl)cc1	18.9	-1.8	0.35
Cc1cccc2c(=O)cc(C)n(Cc3ccccc3)c12	35.9*	-5.1	-0.73
Cn1nc(-c2ccc(C(=O)Nc3cccc(Cl)c3)cc2)c2ccccc2c1=O	37.9*	-1.4	-1.05
CS(=O)(=O)N1CCCC(C(=O)NCc2ccccc2Cl)C1 (configuration not stated)	42.3*	5.2	1.18
O=C(C1CCCN(S(=O)(=O)Cc2ccccc2)C1)N1CCc2ccccc21 (configuration not stated)	26.1	-1.7	-0.19
COc1ccc(OC)c(CC(NC(C)=O)C(=O)NC2CCN(c3nc(C)cc(C)c3C#N)CC2)c1 (configuration not stated)	x	1.3	x
O=C(O)C1CC(=O)N(Cc2ccccc2)C1 (configuration not stated)	4.0	-1.7	-0.04
Nc1nc(CN2CCN(c3ccccc3)CC2)nc(N2CCCc3ccccc32)n1	87.2*	-0.2	-0.66
COC(=O)c1cccc(NC(=O)CSc2nc3cccnc3n2C)c1	62.6*	-0.8	-0.76
COC(=O)c1ccc(N2C(=O)CC(N3CCOCC3)C2=O)cc1 (configuration not stated)	40.2*	-0.7	0.86
CN1CCN(CCCNC(=O)Nc2cccc3ccccc23)CC1	44.0*	-0.1	0.86
O=C(NCc1ccccn1)c1cc(-c2ccc(-c3ccccc3)cc2)nc2ccccc12	50.0*	-14.9	-0.51
COc1ccc(C(=O)n2nc(-c3ccccc3)nc2N)cc1OC	13.7	-1.7	0.41
Cc1ccc(-n2nnnc2-c2nc3ccccc3s2)cc1	7.0	-5.7	0.07
N#Cc1c(N)nc(N2CCCC2)c(C#N)c1-c1ccccc1	15.9	x	-0.7
COc1ccc(CNc2oc(-c3cccc4ccccc34)nc2C#N)cc1	68.3*	x	-2.07
COCCn1c(SCc2cnc(-c3ccccc3)s2)nnc1-c1ccncc1	6.2	0.3	-1.17
COc1ccccc1-c1noc(CCC(=O)Nc2cc(C(F)(F)F)ccc2Cl)n1	5.6	-2.0	-1.32
Cc1cc(SCC(=O)Nc2cccc(S(=O)(=O)NC3=NCCCCC3)c2)c(C)cc1Br	27.6*	x	0.53
Nc1nc(C2CC2)c(Sc2sc(N)nc2C2CC2)s1	2.5	x	-0.3
O=C(NNS(=O)(=O)c1ccccc1)C(O)(c1ccccc1)c1ccccc1	63.2*	x	0.58
CC(C)OC(=O)c1nnn(-c2nonc2N)c1CSc1ccccn1	17.6	-1.0	-0.36
SMILES	Measles CPE	Phagocytosis inh	SDO1 yeast rescue
Cc1onc(-c2ccccc2)c1C(=O)NNC(=S)NC(=O)c1ccc(Cl)cc1Cl	8.6	-1.1	-0.98
Cc1ccc(N2C(=O)CC3(CC4C=CC3C4)C2=O)cc1 (configuration not stated)	52.6*	-0.3	-1.22
O=C(COC(=O)COc1ccc(Cl)cc1)NC1CCCCC1	4.0	x	-0.94
Cc1ccc(CN(C)C(=O)C2CCCN2C(=O)c2cccs2)o1 (configuration not stated)	17.4	0.0	-0.2
COc1cccc(CNC(=O)C2CCC(CNS(=O)(=O)c3cccc4nsnc34)CC2)c1 (configuration not stated)	4.5	0.8	0.63
Cc1ccc(Cl)cc1N1CCN(C(=O)COc2ccc(S(=O)(=O)NC(C)C)cc2)CC1	56.2*	-0.4	-0.93
O=C(CSc1nnc(SCc2ccc(Cl)cc2)s1)N/N=C/c1c(Cl)cccc1Cl	10.8	-7.7	-1.21
Cc1ccc(-c2noc(CCC(=O)N3CCCc4ccccc43)n2)cc1	12.2	-0.1	-1.08
COc1ccc2nc(NC3=NC(C(=O)Nc4ccc(C)cc4)CC(=O)N3)nc(C)c2c1 (configuration not stated)	8.2	-16.1	1.7
C=CCc1cc(/C=N\NC(=O)CSc2nnc(CCCc3ccc(OC)c(C)c3)o2)cc(OC)c1O	3.0	-2.1	0.04
C/C(=N\O)C(=O)NCCCNCCCN(C)C	48.9*	-1.5	1.26
Cc1ccc(Nc2nc(N)nc(CN3CCN(c4ccccc4)CC3)n2)cc1Cl	1.6	+	-1.96
OCc1ccnc(Cl)c1	4.9	-2.0	1.54
CC(OC1=CC(=O)CCC1)C(=O)c1ccccc1 (configuration not stated)	2.2	187.1*	-0.1
C(#Cc1ccccc1)C[N+]1(CC#Cc2cccc3ccccc23)CCCC1	1.9	x	0.33
Cc1ccc(C(=O)N2CCN(c3cc(=O)[nH]nc3-c3ccccc3)CC2)cc1	37.9*	x	0.96
O=C(NCCCN1CCCC1=O)c1cccc(C(F)(F)F)c1	3.2	-2.5	0.37
CC(=O)NC1=NN(C(C)=O)C(C)(CCS(=O)(=O)c2ccc(Br)cc2)S1 (configuration not stated)	4.8	-5.5	0.43
O=C(COC(=O)C1=COCCO1)Nc1ccc(Oc2ccccc2)cc1	12.0	-0.4	-0.3
COc1c([N+](=O)[O-])c(=O)oc2ccccc12	8.7	-12.8	0.34
CC(=O)C1=NN(c2ccccc2)C2(S1)S/C(=C\c1ccccc1)C(=O)N2c1ccccc1 (configuration not stated)	34.4*	0.7	0.82
O=C(Nc1nc(-c2ccccc2)ns1)c1cccs1	33.2*	-0.4	-1.85
O=C(NCc1ccc(F)cc1)C1CCCN1C(=O)NCc1ccccc1 (configuration not stated)	16.9	-1.0	1.29
CCOC(=O)c1c(-c2ccc(OC)cc2)csc1NC(=O)COc1ccc2c(C)cc(=O)oc2c1	9.0	-5.8	-0.89
CCO/N=C(\C)c1c(O)c2ccccc2n(C)c1=O	2.5	-3.3	-0.1
SMILES	Measles CPE	Phagocytosis inh	SDO1 yeast rescue
CNc1oc(-c2cccc3ccccc23)nc1C#N	5.3	-0.7	0.14
CCOc1ccc(Br)cc1S(=O)(=O)Nc1cccc(S(=O)(=O)N(C)C)c1	12.2	-3.7	-0.88
FC(F)(F)c1cc(-c2ccc3c(c2)OCO3)nc(NCc2ccco2)n1	66.1*	-0.5	-1.18
COc1ccc(-c2nc(C#N)c(N3CCCCCC3)o2)cc1OC	2.4	-0.8	-1.84
CCOC(=O)Cn1c(C)cc(=O)c2cccc(C)c21	2.2	-0.2	0.44
CCOC(=O)/C=C1\SCC(=O)N1CC(=O)NC(C)c1ccc(F)cc1 (configuration not stated)	23.5	-5.4	1.14
O=C(Cn1c(-c2ccccc2Cl)nc2ccccc21)Nc1cccc(Cl)c1	4.8	-9.7	-0.24
CC(C)Cc1nnc(NC(=O)c2cc(-c3ccccc3)nc3ccccc23)s1	43.9*	-0.2	-0.69
Cc1ccc(S(=O)(=O)/C(C#N)=C/c2c(N3CCN(C)CC3)nc3ccccn3c2=O)cc1	9.1	-0.4	0.28
O=C(c1ccc(C(F)(F)F)cc1)c1c[nH]c(C(=O)NCCCn2ccnc2)c1	5.3	x	-0.27
Cc1cc(NC(=O)c2cc(-c3ccccn3)nc3ccccc23)no1	8.9	-0.3	0.21
COc1cc(C2SCC(=O)N2CCCN(C)C)cc(OC)c1OC (configuration not stated)	7.7	2.5	1.8
